High-throughput results (PubChem)
D2 ag-1 – Beta-Arrestin HTS for Positive Allosteric Modulators of the Human D2 Dopamine Receptor: Agonists. D(2) dopamine receptor (Homo sapiens), P14416. DiscoveRx PathHunter D2 beta-arrestin, luminescence, 90 min; 100% = 57 uM dopamine signal. activation, % (test concentration not listed). 0.084% of 360,000 active. AID 624465, 2012; in the data active means activation above about 40%; inconclusive means between about 15% and that limit
Target sequence (P14416 whole entry, looked up): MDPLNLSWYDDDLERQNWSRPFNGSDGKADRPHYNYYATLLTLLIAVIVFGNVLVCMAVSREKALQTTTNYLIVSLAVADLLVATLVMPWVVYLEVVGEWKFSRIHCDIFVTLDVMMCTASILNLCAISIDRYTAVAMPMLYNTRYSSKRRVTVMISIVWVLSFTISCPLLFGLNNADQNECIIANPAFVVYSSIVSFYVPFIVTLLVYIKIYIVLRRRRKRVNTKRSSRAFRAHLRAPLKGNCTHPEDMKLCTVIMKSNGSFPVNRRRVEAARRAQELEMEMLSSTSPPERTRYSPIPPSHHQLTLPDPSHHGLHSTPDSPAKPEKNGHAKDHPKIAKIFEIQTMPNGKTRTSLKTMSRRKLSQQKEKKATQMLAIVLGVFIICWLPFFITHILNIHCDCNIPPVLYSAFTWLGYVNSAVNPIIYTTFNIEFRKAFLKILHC
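Agonist mode: compounds alone added to overnight-plated D2 PathHunter cells for 90 min at 37 C, with 57 uM final dopamine (EC100) defining full response. Beta-arrestin recruitment detected by chemiluminescent reagent, read after 1 h at ambient temperature.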
D2 antagonist – HTS Assay for Allosteric Antagonists of the Human D2 Dopamine Receptor: Primary Screen for Antagonists | inhibition, % at 10 µM | HEK293 TREx D2 cells, calcium flux, dopamine EC80 | 2% of 340,000 active; in the data active means inhibition above about 30%; inactive means below that, where a call was filed; further: 0% is about no effect
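Calcium mobilization kinetics were recorded at 1 s intervals in tetracycline-induced HEK293 T-REx D2 cells, first for 180 s after compound addition and then 180 s after EC80 dopamine.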
D2 ag-2 – HTS Assay for Allosteric Agonists of the Human D2 Dopamine Receptor: Primary Screen for Agonists; 0.53% of 340,000 active; HEK293 T-REx D2 cells, calcium flux agonist mode; AID 485358, 2010; activation, % at 2 µM; D(2) dopamine receptor (Homo sapiens), P14416;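 active means activation over 3 SD above normal in the single-dose calcium agonist read, cut at about 30% in these data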; further: 0% is about no effect
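Agonism is scored from calcium flux in a force-coupled, inducible HEK293 cell line expressing D2, read kinetically for 180 s after compound addition against dopamine controls.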
D2 PAM-1 – Beta-Arrestin HTS for Positive Allosteric Modulators of the Human D2 Dopamine Receptor: Potentiators | D(2) dopamine receptor (Homo sapiens), P14416 | potentiation, % (test concentration not listed) | DiscoveRx D2 beta-arrestin cells, luminescence, 90 min; 100% = 57 uM dopamine signal | 0.23% of 360,000 active; in the data active means potentiation above about 50%; inconclusive means mostly about 30% to 49%
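PathHunter D2 cells, attached overnight at 37 deg C, received compound in DMSO plus dopamine at EC20 (50 nM final) for 90 min at 37 deg C. Beta-arrestin recruitment was read as luminescence after 1 h with detection reagent at ambient temperature.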
D2 PAM-2 – HTS Assay for Positive Allosteric Modulators of the Human D2 Dopamine Receptor: Primary Screen for Potentiators | AID 485347, 2010 | 0.34% of 340,000 active | HEK293 T-REx D2, calcium flux, EC20 dopamine potentiation | potentiation, % at 10 µM;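 active means potentiation over 3 SD above the plate norm, cut at about 30% in these data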; further: 0% is about no effect
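Potentiation of an EC20 dopamine calcium response measured kinetically over 180 s, after a preceding 180 s compound-only read flagging agonists. Cells: inducible Hek293 Trex D2 line, 4000/well, cultured overnight at 30 C before dye loading.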
Active calls of the source: *; u = inconclusive; x = not tested or not shown. In the library only some 2.4% were active in any assay of this set; here they are far more common.

SMILES | D2 ag-1 | D2 antagonist | D2 ag-2 | D2 PAM-1 | D2 PAM-2
O/N=C1/CCc2nonc2/C1=N/O | 9.8 | 39.1* | 0.1 | -11.5 | 1.5
Cc1cc2ccccc2n1CCNC(=O)COc1ccccc1 | -6.4 | 39.0* | -0.2 | -18.2 | -17.7
COc1ccc(C(=O)O/N=C(\N)Cc2ccc([N+](=O)[O-])cc2)c(OC)c1 | 41.9* | -9.4 | -0.5 | u | -11.5
CCCCNC(=S)N/N=C/c1ccc(C#N)cc1 | 2.9 | 39.3* | -3.4 | 9.3 | 9.6
O=C(c1ccc(Br)o1)N1CCC(Cc2ccccc2)CC1 | -4.3 | 49.1* | -1.1 | -13.8 | 8.2
COc1ccccc1CNCC(=O)Nc1ccc(N2CCOCC2)cc1 | -1.0 | 3.0 | 32.8* | -4.2 | -14.3
COC(=O)c1cccc(-c2ccc(/C=N/N3C(=O)C4C5C=CC(C6CC56)C4C3=O)o2)c1 (configuration not stated) | 0.0 | 31.9* | -0.2 | -5.8 | -0.5
COc1ccc(NC(=O)CC2C(=O)N(c3ccc(F)cc3)C(=S)N2NC(=O)c2ccc(Cl)cc2)cc1 (configuration not stated) | -6.6 | 37.4* | -0.5 | -4.3 | -7.9
COc1cccc(CNS(=O)(=O)c2ccc3c(c2)N(C(C)=O)CCO3)c1 | -3.3 | 61.4* | -0.1 | -20.3 | -19.1
CC[C@]12c3[nH]c4ccc(Cl)cc4c3CCN1C(=O)[C@@H](CC(=O)NCCc1ccccn1)C[C@@H]2C(=O)N1CCN(C(=O)C2CC2)CC1 | 0.3 | x | x | x | x
O=C1C=C(c2ccccc2)CC(c2cccs2)C1n1cnc([N+](=O)[O-])c1 (configuration not stated) | 1.0 | -25.4 | -0.7 | 21.5 | 13.4
O=C(COc1ccc2ccc(=O)oc2c1)NCCCN1CCCC1=O | -1.3 | -11.3 | -2.6 | -6.5 | 10.3
COc1ccc(-n2nc([N+](=O)[O-])c(=NCCCN3CCCC3=O)n2O)cc1 | 9.8 | 7.3 | -0.5 | 22.7 | -3.6
CC(=O)c1ccc(N2CCN(c3ncnc4c3cnn4-c3cc(Cl)ccc3C)CC2)cc1 | x | x | 0.3 | x | 7.6
O=C1NCCCCC1NC1CC(=O)N(c2ccccc2)C1=O (configuration not stated) | -2.2 | x | x | 19.0 | x
CC(C)(C)CC(C)(C)N=C1NS(=O)(=O)c2cc([N+](=O)[O-])ccc21 | u | 15.1 | 0.6 | 29.3 | 7.9
Cn1ccc2cc(S(=O)(=O)N3CCN(C(=O)Nc4ccccc4F)CC3)ccc21 | x | x | x | x | -1.2
CCOC(=O)c1c(C)[nH]c(CCC(=O)NCc2cc(OC)c(OC)c(OC)c2)c1C | x | x | -0.6 | x | -1.6
O=c1cc(CN2CCN(C/C=C/c3ccccc3)CC2)c2cc(O)ccc2o1 | 1.4 | 82.5* | 0.7 | -27.0 | -21.6
Cc1ccc(-c2noc(CCC(=O)NCCCN3CCN(c4ccc(F)cc4)CC3)n2)cc1 | -0.5 | 60.7* | 0.5 | -11.9 | -19.1
CCOC(=O)N1CCC(NCCNC(=O)c2ccc(F)cc2)CC1 | -1.4 | 66.2* | 4.5 | -21.4 | -25.1
COc1ccc(N2C(=O)C(Cl)=C(N3CCCC(C)C3)C2=O)cc1 (configuration not stated) | -3.9 | -15.3 | -0.8 | 9.7 | 2.6
CC(=O)c1ccc(N2CCN(C(=O)c3ccc(-c4ccccc4)cc3)CC2)cc1 | -2.0 | -0.6 | -0.5 | -4.4 | 1.4
COc1ccc(S(=O)(=O)N2CCCCCC2)cc1C(=O)N(C)Cc1ccc(Cl)cc1Cl | 0.1 | 46.9* | 2.4 | 6.9 | -13.9
CCOc1ccc(C(=O)OCc2cc(=O)n3nc(C(C)C)sc3n2)cc1 | x | x | 1.5 | x | 9.1
SMILES | D2 ag-1 | D2 antagonist | D2 ag-2 | D2 PAM-1 | D2 PAM-2
CCOC(=O)CSc1nc2cc3c(cc2cc1CC)OCCO3 | -5.3 | -12.7 | 1.3 | -23.0 | 74.8*
COc1ccc(CN2CCN(C(=O)c3ccco3)CC2)c(OC)c1OC | 46.4* | x | x | 60.2* | x
O=C(Nc1ccnn1C1CCN(Cc2ccccn2)CC1)c1cccc(F)c1 | -2.2 | 8.9 | 1.7 | -9.7 | 4.8
COC(=O)c1cc(S(=O)(=O)N2CCC(c3cc(OC)ccc3OC)C2)c[nH]1 (configuration not stated) | 3.2 | -10.9 | 0.0 | -4.8 | 83.3*
O=c1c2ccccc2ncn1Cc1ccccc1 | -0.4 | 12.4 | 0.3 | -5.5 | 14.1
Cc1ccc(S(=O)(=O)N(C(=O)c2ccncc2)c2ccc(OC(=O)c3ccncc3)c3ccccc23)c(C)c1 | u | x | x | 89.9* | x
Cc1cnc(C(=O)Oc2ccc(-c3ccccc3)cc2)cn1 | -1.3 | -7.0 | -0.8 | -3.9 | -5.2
C=CC(COCc1ccccc1)N(C(=O)OC(C)(C)C)S(=O)(=O)c1ccccc1Br (configuration not stated) | -0.3 | 68.0* | 0.9 | -4.3 | 7.3
Cc1ccc(C2=NS(=O)(=O)N(C)C(C(=O)Nc3ccc4c(c3)OCO4)=C2)cc1 | 1.4 | -32.7 | -0.5 | -10.0 | -20.6
CC(C)Cn1c(N)c(C(=O)COC(=O)c2ccc([N+](=O)[O-])o2)c(=O)n(C)c1=O | u | -3.6 | 3.1 | u | -3.9
C=CCSc1nc(C)c(CCCC)c(=O)[nH]1 | -0.9 | -8.7 | -0.2 | -0.4 | 9.9
Cc1ccsc1C(=O)Nc1ccccc1N1CCOCC1 | -3.0 | 38.4* | 0.2 | 10.3 | -8.1
CCOC(=O)c1c(NC(=O)CSc2cn(CCNC(=O)c3ccccc3OC)c3ccccc23)sc2c1CCCC2 | x | x | 0.9 | x | -2.1
Cc1ccc(C)c(NS(=O)(=O)c2ccc(OCC(=O)N3CCCC3)cc2)c1 | 0.4 | 8.1 | -0.2 | -1.9 | -4.9
O=C(C[C@H]1C/C=C\C[C@@H](Cc2ccc(F)cc2)C(=O)OC[C@@H]2CCCN2C1=O)NCCO | 0.8 | x | x | -2.1 | x
Cc1cc(C)c2[nH]c(=O)c(C(c3nnnn3CC3CCCO3)N3CCC(C)CC3)cc2c1 (configuration not stated) | -1.9 | 37.3* | -0.1 | -25.6 | 0.9
COc1ccccc1C(=O)NNC(=O)c1ccc2ccccc2c1 | -0.3 | 0.7 | -0.7 | 66.9* | 1.2
CN(CC(=O)NCCc1ccc(S(N)(=O)=O)cc1)CC(=O)Nc1cccc(F)c1 | -3.1 | x | x | 5.0 | 8.3
CC(C)N(Cc1ccccc1)C(=O)C1CCCN(c2ncnc3c2nc2n3CCCCC2)C1 (configuration not stated) | -0.1 | 38.0* | -1.1 | -8.8 | -8.5
O=C(Cc1cccs1)Nc1cc(S(=O)(=O)N2CCCCC2)ccc1Cl | -0.3 | -17.3 | 1.1 | -0.1 | 76.6*
COc1ccc(CCN(C)C/C=C/c2ccccc2[N+](=O)[O-])cc1OC | -4.1 | 57.3* | 0.5 | -21.6 | -22.5
Cc1ccc(CNS(=O)(=O)c2ccc(CN3C(=O)c4cccnc4C3=O)cc2)o1 | 8.2 | 14.2 | 0.5 | -9.8 | 5.0
